A short description of assay [1]: Wnt pathway potentiators raising nuclear beta-catenin – imaging, WNT3A-conditioned medium, mouse C2C12, NPC library, primary screen (AID 1117326; in the data active means nuclear beta-catenin stimulation mostly above about 4.2%, no sharp cut-off; inactive means mostly below about 10%). As to conditions: stronger effect = higher value.
Assay [2] is described as follows: stimulators of insulin release from INS-1E, primary screen, cell-based, 5 mM glucose, NPC library (AID 1117329;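 active means compound raises insulin release from rat beta cells at 5 mM glucose, no numeric limit stated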). The settings on record: rat INS-1E insulin secretion, at 10 µM, stronger effect = higher value.
Assay [3] can be described thus: growth inhibition of GSK3B-pretreated HCT116 cells – cell-based, CellTiter-Glo, 0.2 to 20 µM (AID 1117336;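 active means compounds lowering colon cancer cell viability after pretreatment blocking the GSK3B kinase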). As to conditions: HCT116 viability after GSK3B inhibitor, at 20 µM, stronger effect = higher value. (In ATP-based viability assays light output follows the ATP content of the culture.)
The nature of assay [4]: inhibition of endothelial tube formation, primary screen, imaging, VEGF stimulated, CD31 staining, tube area, NPC library (AID 1117340;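 active means compound that reduces growth-factor-driven endothelial tube area in a mixed cell culture, no cutoff stated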). As to conditions: VEGF-stimulated ADSC/ECFC co-culture, at 10 µM, stronger effect = higher value.
Assay [5] in a line: GLP1 release stimulators, primary, NCI-H716, NPC library (AID 1117341;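 active means compound raises GLP1 secretion from the human gut endocrine cells, with no numeric limit stated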). As to conditions: NCI-H716 cells, at 10 µM, stronger effect = higher value.
Assay [6] is described as follows: HCT116 colon cancer cell growth inhibition, primary screen, CellTiter-Glo luminescence, NPC library (AID 1117342;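 active means compounds that lower survival of HCT116 colon cancer cells in the luminescence readout, no numeric limit stated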). As to conditions: at 20 µM (top of the series).
Assay [7] is described as follows: reduced SW480 viability measured with CellTiter-Glo, NPC library, primary (AID 1117343;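 active means compounds that lower viability of the colon cancer cells in the luminescence readout, with no numeric limit stated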). As to conditions: CellTiter-Glo luminescence; at 20 µM (top of the series).
Assay [8] in a line: NPC library primary testing for decreased DLD-1 cell viability via CellTiter-Glo (AID 1117346;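 active means compounds that lower survival of DLD-1 colon cancer cells in the luminescence readout, no cutoff given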). The settings on record: DLD-1 viability, CellTiter-Glo luminescence; at 20 µM (top of the series).
In assay [9] the target is 6-phosphogluconate dehydrogenase, decarboxylating (Homo sapiens) (UniProt P52209). Briefly: inhibition of human phosphogluconate dehydrogenase – biochemical, recombinant enzyme, NADPH absorbance, primary screen (AID 1159550;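 active means at least 20% inhibition of 6-phosphogluconate dehydrogenase activity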). The settings on record: recombinant 6PGD, NADPH absorbance 341 nm; at 10 µM; stronger effect = higher value.
The nature of assay [10]: EMT-state selective cytotoxicity in co-culture – imaging, PC-3E GFP, TEM4-18 mCherry, primary screen (AID 1345086;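 active means compounds killing one labelled cell type while sparing the other, by normalised counts and ratio limits, not self-fluorescent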;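 on all read-outs here: cells exposed to compound for 72 h before imaging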;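 on red/green cell ratio (normalised): normalised mesenchymal count divided by normalised epithelial count so high means epithelial killing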). The settings on record: PC-3E GFP / TEM4-18 mCherry co-culture, imaging cell counts, at 1 µM; for red/green cell ratio (normalised): actives lie on both sides, counts scaled to control wells, 1 = unselective.
Assay [11] can be described thus: MELAS cybrid and Rieske KO viability enhancers – cell-based, MELAS cybrids, Rieske KO mouse fibroblasts, CellTiter-Glo, primary screen (AID 1508586;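 active means mean z-score across replicates of 1.96 or higher in either the MELAS or the Rieske mutant cell line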;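 further: z relative to plate mean and SD of compound and empty wells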). As to conditions: low glucose.
The target in assay [12] is NAD(+) hydrolase SARM1 (Homo sapiens) (UniProt Q6SZW1). Briefly: blocking NAD cleavage by SARM1 SAM-TIR – cell lysate, NAD-Glo luminescence (AID 1508614;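 active means compound whose remaining NAD level is above about 45 nM, limit read from the data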). The settings on record: SAM-TIR HEK293T lysate NADase, at 1 µM, stronger effect = higher value.
The subject of the next assay is F380Y. Put plainly: BK channel mutant inhibitors and activators – cell-based, U2OS BacMam, thallium flux, beta subunits, selectivity assay, profiling panel (AID 1259406).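 Further: initial slope of Thallos dye fluorescence rise after thallium is added; log ratio against the mean of 0.3% DMSO vehicle wells on the same plate.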 As to conditions: U2OS BacMam BK variants, at 30 µM.
A further assay deals with F380Y/beta1. The description is as above. The settings on record: U2OS BacMam BK variants, at 30 µM.
Another assay concerns F380Y/beta2Delta. The assay is described as above. As to conditions: U2OS BacMam BK variants, at 30 µM.
The next assay has as its system F380Y/beta4. The assay is described as above. The settings on record: U2OS BacMam BK variants, at 30 µM.
Assay [13] has as its target Calcium-activated potassium channel subunit alpha-1 (Homo sapiens) + Leucine-rich repeat-containing protein 26 (Homo sapiens) (UniProt Q12791+Q2I0M4). The assay is described as above. The settings on record: U2OS BacMam BK variants, F380Y/Slo1WT/gamma1, at 30 µM.
The subject of the next assay is R275C. The description is as above. As to conditions: U2OS BacMam BK variants, at 30 µM.
A short description of assay [14]: viability loss with induced miR-34 in A549 – imaging, A549 dox-inducible miR-34, nuclei and caspase counts, primary screen (AID 1347080;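 active means compounds whose cell count with miR-34 switched on is under 0.7 times the count with it off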). The settings on record: A549 miR-34 inducible, Hoechst nuclei count, 48 h.
Setting [15] is: measured here: epithelial PC-3E GFP cell survival.
[16] abbreviates: measured here: mesenchymal TEM4-18 mCherry cell survival.
Where [17] appears, read: MELAS cybrid survival, CellTiter-Glo 48 h, stronger effect = higher value.
The mark [18] stands for this setting: Rieske KO mouse fibroblast survival, CellTiter-Glo 72 h.
[19] abbreviates: stronger effect = lower value, cell number ratio, induced over uninduced.
Setting [20] is: measured here: relative caspase fold change +Dox/-Dox.
Setting [21] is: measured here: total cells with miR-34 induction, stronger effect = lower value.
Where [22] appears, read: measured here: total cells without miR-34 induction.

Structures are written as SMILES. “And” between values parts separate entries of the source, which are not always exact repeats. Identical values can stand only once. Some compounds were tested as several samples or in several runs, with calls that do not always agree. The source made the active and inactive calls.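 How the source made its calls, unless noted: active means thallium flux through the channel raised or lowered by more than 3 SD from vehicle-only wells, actives on both sides; inactive means the rest.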

Sequence of Calcium-activated potassium channel subunit alpha-1 (Homo sapiens) + Leucine-rich repeat-containing protein 26 (Homo sapiens) (Q2I0M4 whole entry, looked up, one chain of several): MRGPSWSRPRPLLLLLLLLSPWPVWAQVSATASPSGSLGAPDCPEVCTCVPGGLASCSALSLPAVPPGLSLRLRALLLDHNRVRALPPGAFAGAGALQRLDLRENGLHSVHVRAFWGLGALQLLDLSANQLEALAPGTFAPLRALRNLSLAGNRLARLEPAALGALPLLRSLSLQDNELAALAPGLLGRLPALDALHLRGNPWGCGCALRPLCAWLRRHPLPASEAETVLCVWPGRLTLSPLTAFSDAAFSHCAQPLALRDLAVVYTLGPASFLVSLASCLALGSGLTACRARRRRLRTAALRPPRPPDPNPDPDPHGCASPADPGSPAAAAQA
Sequence of NAD(+) hydrolase SARM1 (Homo sapiens) (Q6SZW1 whole entry, looked up): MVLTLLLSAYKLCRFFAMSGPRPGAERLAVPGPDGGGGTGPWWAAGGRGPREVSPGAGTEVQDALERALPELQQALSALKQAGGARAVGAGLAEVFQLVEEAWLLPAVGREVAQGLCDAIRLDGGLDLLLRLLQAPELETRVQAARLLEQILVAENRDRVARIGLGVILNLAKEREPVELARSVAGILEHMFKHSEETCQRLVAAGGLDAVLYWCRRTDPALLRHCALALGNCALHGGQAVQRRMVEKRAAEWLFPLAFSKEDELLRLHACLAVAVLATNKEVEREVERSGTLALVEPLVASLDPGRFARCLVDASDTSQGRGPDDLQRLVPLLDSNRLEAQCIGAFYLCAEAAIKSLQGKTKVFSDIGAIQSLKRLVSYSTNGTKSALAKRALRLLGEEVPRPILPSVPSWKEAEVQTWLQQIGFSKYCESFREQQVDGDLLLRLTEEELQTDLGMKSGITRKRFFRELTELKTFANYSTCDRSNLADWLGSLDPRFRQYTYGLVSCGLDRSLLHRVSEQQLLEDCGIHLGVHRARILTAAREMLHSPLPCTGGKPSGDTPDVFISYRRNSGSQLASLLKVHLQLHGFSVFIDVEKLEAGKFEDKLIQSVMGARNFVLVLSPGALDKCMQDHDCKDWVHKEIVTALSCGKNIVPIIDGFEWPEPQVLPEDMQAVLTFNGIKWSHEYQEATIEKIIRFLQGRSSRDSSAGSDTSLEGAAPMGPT
Sequence of 6-phosphogluconate dehydrogenase, decarboxylating (Homo sapiens) (P52209 whole entry, looked up): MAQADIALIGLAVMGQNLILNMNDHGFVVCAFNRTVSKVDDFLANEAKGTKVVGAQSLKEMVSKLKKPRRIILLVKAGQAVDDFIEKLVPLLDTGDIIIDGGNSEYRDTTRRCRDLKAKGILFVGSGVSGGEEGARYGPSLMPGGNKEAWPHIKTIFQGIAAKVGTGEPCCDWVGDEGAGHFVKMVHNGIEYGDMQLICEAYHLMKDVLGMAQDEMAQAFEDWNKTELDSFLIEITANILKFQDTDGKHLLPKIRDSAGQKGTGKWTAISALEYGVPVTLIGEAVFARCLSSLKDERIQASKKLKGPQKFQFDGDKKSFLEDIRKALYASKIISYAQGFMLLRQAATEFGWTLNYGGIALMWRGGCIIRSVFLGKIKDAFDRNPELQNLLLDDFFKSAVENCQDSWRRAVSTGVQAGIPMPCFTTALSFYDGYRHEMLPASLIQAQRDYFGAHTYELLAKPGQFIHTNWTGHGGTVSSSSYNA

Regarding `Cc1ccc(C)c(OCCCC(C)(C)C(=O)O)c1`, the nuclear beta-catenin stimulation in assay [1] (at 10 µM) was 1.3% (inactive); in assay [1] (stimulation, at 2 µM), 1.2%. Moreover, the insulin secretion stimulation in assay [2] was -1% (inactive). Further, the viability decrease in assay [3] was 4.95% (inactive). Moreover, the tube area decrease in assay [4] is -9.2% (inactive). The GLP1 secretion stimulation in [5] was 2.4% (inactive). In assay [6], the inhibition of viability is -1.9% (inactive). In addition, the viability decrease (inhibition) is 20.7% (inactive) in assay [7] and 0.75% (inactive) in [8]. Besides, the inhibition in [9] was -2.35% (inactive). Besides, the red/green cell ratio (normalised) in assay [10] was 1.25 (inactive). The normalised cell number in [10] (setting [15]) was found to be 0.82; in assay [10] (setting [16]), 1.03. Besides, the z-score is -0.269 (inactive) and 0.233 (inactive) and 0.482 (inactive) in assay [11] (setting [17]); 0.636 and -0.228 and 0.576 in [11] (setting [18]). Further, in [12], the remaining NAD is 10 nM (inactive). Besides, the log fold change Tl+ flux is 0.0531 (inactive) in the assay with F380Y; 0.07 (inactive) in the assay on F380Y/beta1; 0.0499 (inactive) with F380Y/beta2Delta; 0.0166 (inactive) with F380Y/beta4; 0.0687 (inactive) in assay [13]; 0.0109 (inactive) in the assay on R275C.

As for `Nc1ncn([C@@H]2O[C@H](CO)[C@@H](O)[C@H]2O)c(=O)n1`, the nuclear beta-catenin stimulation in assay [1] (at 10 µM) is 21.7% (inactive); in assay [1] (stimulation, at 2 µM) it was 1.8%. Further, the insulin secretion stimulation in [2] is 0.5% (inactive). In assay [3], the viability decrease is 83.3% (active). In addition, the tube area decrease in assay [4] is 66.1% (active). Further, the GLP1 secretion stimulation in [5] was -0.3% (inactive). Also, the inhibition of viability in [6] was 94.3% (active). Besides, the values for the viability decrease (inhibition) in assay [7] and in assay [8] were 113% (active) and 91% (active), respectively. In addition, the inhibition in assay [9] was 4.17% (inactive). In addition, in assay [10], the red/green cell ratio (normalised) is 0.99 (inactive). Also, the normalised cell number in assay [10] (setting [15]) stood at 0.83; in assay [10] (setting [16]), 0.82. Moreover, the fold change in [14] (setting [19]) is 0.885 (inactive) and 0.737 (inactive) and 0.556 (active); in [14] (setting [20]) it was 3.44 and 3.26 and 2.98. Further, the cell count was 1630 and 1960 and 3690 in assay [14] (setting [21]); 1840 and 2660 and 6640 in [14] (setting [22]). Further, in assay [12], the remaining NAD is 10 nM (inactive). Moreover, the log fold change Tl+ flux in the assay with F380Y is -0.0337 (inactive); in the assay on F380Y/beta1, -0.0139 (inactive); in the assay on F380Y/beta2Delta, 0.0239 (inactive); in the assay with F380Y/beta4, -0.0152 (inactive); in assay [13], 0.00381 (inactive); with R275C, 0.0227 (inactive).

On to `N[C@@H](C(=O)N[C@@H]1C(=O)N2C(C(=O)O)=C(Cl)CS[C@H]12)c1ccccc1`, for which the nuclear beta-catenin stimulation in assay [1] (at 10 µM) is 0.3% (inactive); in assay [1] (stimulation, at 2 µM) it was 1.1%. Moreover, the insulin secretion stimulation in assay [2] is 1.9% (inactive). Moreover, the viability decrease in assay [3] is 12.5% (inactive). Besides, the tube area decrease in assay [4] is -21% (inactive). Besides, the GLP1 secretion stimulation in assay [5] was -1.7% (inactive). The inhibition of viability in assay [6] was -1.63% (inactive). The values for the viability decrease (inhibition) in assay [7] and in assay [8] were 26.8% (inactive) and -20.5% (inactive), respectively. Also, the inhibition in [9] was -9.98% (inactive). Further, in [10], the red/green cell ratio (normalised) is 1.23 (inactive). Besides, the values for the normalised cell number in assay [10] (setting [15]) and in assay [10] (setting [16]) were 0.9 and 1.1, respectively. Also, the fold change is 0.883 (inactive) and 0.884 (inactive) in assay [14] (setting [19]); 1.88 and 4.52 in assay [14] (setting [20]). Also, the cell count is 8220 and 11700 in assay [14] (setting [21]); 9320 and 13200 in assay [14] (setting [22]). Besides, the z-score in assay [11] (setting [17]) was 0.0553 (inactive); in assay [11] (setting [18]), -0.142. Besides, the remaining NAD in assay [12] was 10 nM (inactive). Moreover, the log fold change Tl+ flux was -0.0277 (inactive) with F380Y; -0.0714 (inactive) in the assay with F380Y/beta1; -0.0661 (inactive) in the assay on F380Y/beta2Delta; -0.0331 (inactive) in the assay with F380Y/beta4; -0.07 (inactive) in [13]; 0.0278 (inactive) in the assay with R275C.

Broadly, the inhibition is the relative decrease from the control value, in per cent.
